Reference: PubChem BioAssay (EPA / NIEHS)
Inconclusive results are not listed. The source made the active and inactive calls. Rule for the calls, unless noted: active = hit-call score of the fitted dose curve at least 0.9, where 1 is the maximum; inactive = score below 0.9.

What was measured:
[1] = target: Paired box protein Pax-6 (Homo sapiens) (UniProt P26367); assay: ATG_Pax6_CIS: Attagene CIS-FACTORIAL HepG2 Assay for human Paired Box 6 (PAX6) (AID 2282956); details: HepG2 CIS-FACTORIAL PAX6 reporter transcription, RNA readout; actives raise or lower the signal
Paired box protein Pax-6 (Homo sapiens), sequence (P26367 whole entry, looked up): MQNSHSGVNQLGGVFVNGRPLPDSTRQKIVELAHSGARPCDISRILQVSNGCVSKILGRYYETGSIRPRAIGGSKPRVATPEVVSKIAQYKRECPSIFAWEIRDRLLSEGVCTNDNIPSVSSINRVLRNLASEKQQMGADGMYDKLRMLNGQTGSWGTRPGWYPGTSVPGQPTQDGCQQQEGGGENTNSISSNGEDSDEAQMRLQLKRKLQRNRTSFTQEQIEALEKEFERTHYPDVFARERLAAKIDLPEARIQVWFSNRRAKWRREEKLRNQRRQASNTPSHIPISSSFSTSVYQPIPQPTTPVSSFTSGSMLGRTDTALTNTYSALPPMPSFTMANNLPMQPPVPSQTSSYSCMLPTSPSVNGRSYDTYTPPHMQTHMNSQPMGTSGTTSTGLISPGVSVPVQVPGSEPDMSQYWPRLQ
In short: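 Fluorescent RT-PCR products separated by capillary electrophoresis report PAX6-linked promoter mRNA in HepG2 cells 24 h post-dose. Curves fitted bidirectionally, DMSO as negative control.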

[2] = ATG_PXRE_CIS: Attagene CIS-FACTORIAL HepG2 Assay for human Pregnane X Receptor Element (PXRE) (AID 2282957); details: HepG2 Attagene CIS-FACTORIAL PXRE reporter, mRNA; actives raise or lower the signal
In short: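 After a 24 h chemical incubation, total RNA from transfected HepG2 cells was reverse-transcribed and reporter cDNA amplified, FAM-labeled, HpaI-digested and sized by capillary electrophoresis. DMSO served as baseline for bidirectional curve fitting.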

[3] = ATG_PPRE_CIS: Attagene CIS-FACTORIAL HepG2 Assay for human Peroxisome Proliferator-activated Response Element (PPRE) (AID 2282958); details: HepG2 PPRE cis-element reporter, Attagene transcription factor profiling; actives raise or lower the signal
In short: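 PPRE activity in HepG2: transient cis-reporter transfection, 24 h compound incubation, reporter mRNA by RT-PCR and CE fluorescence; gain/loss fitted against DMSO.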

[4] = ATG_RORE_CIS: Attagene CIS-FACTORIAL HepG2 Assay for human RAR-related Orphan Receptor Element (RORE) (AID 2282959); details: HepG2 Attagene cis-factorial RORE reporter, mRNA; actives raise or lower the signal
In short: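 A 24-hour exposure of transfected HepG2 hepatoma cells precedes RNA isolation and reporter RT-PCR. Labeled products are digested with HpaI and resolved by capillary electrophoresis, with gain or loss of signal scored relative to DMSO.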

[5] = ATG_Sox_CIS: Attagene CIS-FACTORIAL HepG2 Assay for human SRY-box transcription factor (SOX) (AID 2282960); details: HepG2 Attagene cis-factorial SOX reporter, mRNA; actives raise or lower the signal
In short: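 HepG2, cis reporter units, 24 h exposure. Reporter mRNA: RT-PCR → FAM labelling → HpaI → CE fluorescence. Bidirectional fit vs DMSO.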

[6] = target: Transcription factor Sp1 (Homo sapiens) (UniProt P08047); assay: ATG_Sp1_CIS: Attagene CIS-FACTORIAL HepG2 Assay for human Specificity Protein 1 (Sp1) (AID 2282961); details: HepG2 Sp1 cis-reporter transcription, actives raise or lower the signal
Transcription factor Sp1 (Homo sapiens), sequence (P08047 whole entry, looked up, the tested form may be a part): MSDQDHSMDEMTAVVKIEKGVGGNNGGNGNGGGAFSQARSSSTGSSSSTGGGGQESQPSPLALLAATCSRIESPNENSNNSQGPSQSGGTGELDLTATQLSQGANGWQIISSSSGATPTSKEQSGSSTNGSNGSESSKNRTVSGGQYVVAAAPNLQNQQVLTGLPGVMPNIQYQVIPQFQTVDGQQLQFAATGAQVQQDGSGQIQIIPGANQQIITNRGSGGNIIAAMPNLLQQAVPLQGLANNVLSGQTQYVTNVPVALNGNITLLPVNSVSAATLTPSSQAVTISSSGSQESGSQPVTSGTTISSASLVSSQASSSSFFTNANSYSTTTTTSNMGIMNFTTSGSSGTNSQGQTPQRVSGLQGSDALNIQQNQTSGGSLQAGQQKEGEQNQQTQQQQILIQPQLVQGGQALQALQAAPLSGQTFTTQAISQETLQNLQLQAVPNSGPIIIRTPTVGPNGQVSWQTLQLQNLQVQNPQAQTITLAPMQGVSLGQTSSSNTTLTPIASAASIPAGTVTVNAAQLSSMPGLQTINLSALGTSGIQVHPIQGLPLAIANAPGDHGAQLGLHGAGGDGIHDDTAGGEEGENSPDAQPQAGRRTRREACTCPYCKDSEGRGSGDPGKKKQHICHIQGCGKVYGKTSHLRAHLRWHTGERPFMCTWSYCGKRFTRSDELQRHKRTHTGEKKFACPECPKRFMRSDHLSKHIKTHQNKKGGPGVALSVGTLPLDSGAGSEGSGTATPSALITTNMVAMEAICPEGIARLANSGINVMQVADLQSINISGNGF
In short: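 Liver-derived HepG2 cells, cis-element reporter library, 24 h treatment; RNA isolated, cDNA amplified with reporter-specific primers, FAM-labeled fragments sized on capillary analyzer. DMSO baseline, bidirectional curve fit.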

[7] = ATG_SREBP_CIS: Attagene CIS-FACTORIAL HepG2 Assay for human Sterol Regulatory Element Binding (SREBP) (AID 2282962); details: HepG2 Attagene cis-factorial SREBP reporter, mRNA; actives raise or lower the signal
In short: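 Endogenous factor activity is measured in HepG2 through multiplexed reporter units under cis-element control. Following a 24 h incubation, reporter transcripts are reverse-transcribed, PCR-amplified and sized by capillary electrophoresis; activity is fitted in both directions relative to DMSO.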

[8] = target: Signal transducer and activator of transcription 3 (Homo sapiens) (UniProt P40763); assay: ATG_STAT3_CIS: Attagene CIS-FACTORIAL HepG2 Assay for human Signal Transducer and Activator of Transcription 3 (STAT3) (AID 2282963); details: HepG2, Attagene cis-factorial STAT3 reporter transcription; actives raise or lower the signal
Signal transducer and activator of transcription 3 (Homo sapiens), sequence (P40763 whole entry, looked up, the tested form may be a part): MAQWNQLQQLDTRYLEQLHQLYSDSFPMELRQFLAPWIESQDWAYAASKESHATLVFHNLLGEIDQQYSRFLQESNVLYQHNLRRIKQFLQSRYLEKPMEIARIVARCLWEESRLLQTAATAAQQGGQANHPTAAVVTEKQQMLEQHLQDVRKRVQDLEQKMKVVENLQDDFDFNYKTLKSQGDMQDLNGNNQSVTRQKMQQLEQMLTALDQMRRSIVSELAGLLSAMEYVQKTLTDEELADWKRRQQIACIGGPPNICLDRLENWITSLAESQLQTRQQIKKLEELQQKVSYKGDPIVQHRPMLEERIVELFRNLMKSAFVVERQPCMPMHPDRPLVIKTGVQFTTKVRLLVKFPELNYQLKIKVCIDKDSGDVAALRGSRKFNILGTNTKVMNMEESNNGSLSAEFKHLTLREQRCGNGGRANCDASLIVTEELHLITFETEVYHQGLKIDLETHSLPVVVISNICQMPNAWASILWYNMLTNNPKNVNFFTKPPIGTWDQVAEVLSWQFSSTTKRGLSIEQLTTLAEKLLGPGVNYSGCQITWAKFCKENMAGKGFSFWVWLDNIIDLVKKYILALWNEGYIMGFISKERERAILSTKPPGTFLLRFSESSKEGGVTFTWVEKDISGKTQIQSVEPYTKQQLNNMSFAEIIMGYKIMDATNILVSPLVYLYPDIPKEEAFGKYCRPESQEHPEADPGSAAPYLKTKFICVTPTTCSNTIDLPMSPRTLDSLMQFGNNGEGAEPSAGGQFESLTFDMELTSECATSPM
In short: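 Fluorescence intensity of 6-FAM-labelled reporter fragments, separated by capillary electrophoresis after RT-PCR, gave the signal. Cells were HepG2 transfected with cis-element reporter units and treated 24 h; fitting was bidirectional relative to DMSO.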

[9] = ATG_TA_CIS: Attagene CIS-FACTORIAL HepG2 Assay for human TA Basal Promoter (AID 2282964); details: HepG2 Attagene CIS-factorial TA basal promoter reporter; actives raise or lower the signal
In short: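 Transfected HepG2, 24 h compound exposure; RNA → RT-PCR → FAM primer extension → HpaI cut → CE fluorescence. Gain/loss-of-signal fitted against DMSO negative control. Background-control readout.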

[10] = ATG_TCF_b_cat_CIS: Attagene CIS-FACTORIAL HepG2 Assay for human T-Cell-Factor with beta-catenin (TCF/b-cat) (AID 2282965); details: HepG2 TCF/beta-catenin cis-reporter transcription, actives raise or lower the signal
In short: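 HepG2, transient MRTU transfection, cis-element-driven reporters (endogenous TFs). 24 h compound exposure. Readout: reporter mRNA by RT-PCR + 6-FAM primer extension, HpaI digest, capillary electrophoresis. Gain/loss fit vs DMSO baseline.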

[11] = ATG_TAL_CIS: Attagene CIS-FACTORIAL HepG2 Assay for human TAL Basal Promoter (AID 2282966); details: HepG2 Attagene cis-factorial TAL promoter reporter; actives raise or lower the signal;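 note: background control endpoint measuring basal TAL promoter reporter mRNA not a specific factor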
In short: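 Basal-promoter background-control endpoint from a multiplexed HepG2 reporter panel. Cells were exposed 24 h, then reporter mRNA was read by RT-PCR/CE fluorescence and fitted in both directions relative to DMSO.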

[12] = ATG_TGFb_CIS: Attagene CIS-FACTORIAL HepG2 Assay for human Transforming Growth Factor (TGF) (AID 2282967); details: HepG2 Attagene CIS TGFb reporter, mRNA transcription; actives raise or lower the signal
In short: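 Readout: fluorescently labeled reporter cDNA fragments resolved by capillary electrophoresis after RT-PCR. Transfected HepG2 cells dosed for 24 h; endogenous TF activity at TGFB1-linked cis element; gain or loss fitted relative to DMSO.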

[13] = ATG_VDRE_CIS: Attagene CIS-FACTORIAL HepG2 Assay for human Vitamin D Receptor Element (VDRE) (AID 2282968); details: HepG2 VDRE cis-reporter transcription, actives raise or lower the signal
In short: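 Compounds were applied for 24 h to HepG2 cells transfected with promoter-regulated reporter units. Total RNA was reverse-transcribed, and reporter amplicons were fluorescently labelled and sized by capillary electrophoresis.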

[14] = target: X-box-binding protein 1 (Homo sapiens) (UniProt P17861); assay: ATG_Xbp1_CIS: Attagene CIS-FACTORIAL HepG2 Assay for human X-box Binding Protein 1 (XBP1) (AID 2282972); details: HepG2 XBP1 cis-element reporter, Attagene multiplex; actives raise or lower the signal
X-box-binding protein 1 (Homo sapiens), sequence (P17861 whole entry, looked up): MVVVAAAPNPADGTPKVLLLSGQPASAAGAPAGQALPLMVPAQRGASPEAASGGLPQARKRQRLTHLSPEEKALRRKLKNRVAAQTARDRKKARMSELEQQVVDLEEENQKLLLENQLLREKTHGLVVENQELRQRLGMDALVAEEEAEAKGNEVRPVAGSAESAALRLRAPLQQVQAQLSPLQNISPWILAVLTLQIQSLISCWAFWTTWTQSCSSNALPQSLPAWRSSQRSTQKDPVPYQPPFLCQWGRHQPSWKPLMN
In short: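 Multiplexed cis-reporter readout in transfected HepG2 liver cells. Exposure lasted 24 hours. Activity in either direction was fitted against DMSO as negative control and baseline.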

[15] = ATG_M_19_TRANS: Attagene TRANS-FACTORIAL HepG2 Assay for M19 Transcription Factor (Internal Marker) (AID 2282974; active = hit-call score of the fitted dose curve at least 0.9, where 1 is the maximum); details: HepG2 Attagene TRANS-FACTORIAL M19 internal marker reporter
In short: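 Transfected HepG2 (GAL4-UAS MRTUs), 24 h compound, TriZol RNA, DNase-treated RT, reporter PCR, FAM label, HpaI digest, CE fluorescence; gain vs DMSO.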

[16] = ATG_GAL4_TRANS: Attagene TRANS-FACTORIAL HepG2 Assay for GAL4 (Internal Marker) (AID 2282976; active = hit-call score of the fitted dose curve at least 0.9, where 1 is the maximum); details: HepG2 Attagene TRANS GAL4 internal marker reporter
In short: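 Background-control readout: GAL4-UAS reporter transcript in transiently transfected HepG2 cells after 24 h compound exposure. Measured by RT-PCR, 6-FAM primer extension, HpaI digest and capillary electrophoresis; gain-of-signal fit versus DMSO.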

[17] = target: Estrogen receptor (Homo sapiens) (UniProt P03372); assay: ATG_ERa_TRANS: Attagene TRANS-FACTORIAL HepG2 Assay for human Estrogen Receptor alpha (ERa) (AID 2282970; active = hit-call score of the fitted dose curve at least 0.9, where 1 is the maximum); details: HepG2 Attagene TRANS ERa GAL4 reporter, mRNA
Estrogen receptor (Homo sapiens), sequence (P03372 whole entry, looked up, the tested form may be a part): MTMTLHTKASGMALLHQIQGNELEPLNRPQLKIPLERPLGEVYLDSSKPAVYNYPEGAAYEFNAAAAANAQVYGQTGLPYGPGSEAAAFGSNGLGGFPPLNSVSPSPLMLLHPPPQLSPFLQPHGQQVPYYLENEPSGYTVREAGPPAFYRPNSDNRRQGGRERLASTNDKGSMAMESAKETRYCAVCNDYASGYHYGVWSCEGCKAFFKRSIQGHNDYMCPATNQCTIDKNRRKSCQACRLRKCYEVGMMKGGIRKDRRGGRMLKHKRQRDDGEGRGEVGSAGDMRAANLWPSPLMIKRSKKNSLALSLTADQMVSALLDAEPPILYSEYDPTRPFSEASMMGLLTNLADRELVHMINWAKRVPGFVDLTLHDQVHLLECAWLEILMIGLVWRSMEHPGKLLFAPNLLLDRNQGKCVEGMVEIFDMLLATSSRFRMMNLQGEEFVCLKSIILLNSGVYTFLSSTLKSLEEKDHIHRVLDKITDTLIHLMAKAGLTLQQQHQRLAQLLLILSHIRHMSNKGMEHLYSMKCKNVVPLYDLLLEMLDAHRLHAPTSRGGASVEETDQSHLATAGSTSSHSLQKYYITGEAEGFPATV
In short: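 Gal4-fusion ERa transactivation, measured as reporter transcript level in transiently transfected HepG2 cells. Exposure 24 h; RT-PCR plus capillary electrophoresis with fluorescence detection.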

[18] = target: Steroid hormone receptor ERR1 (Homo sapiens) (UniProt P11474); assay: ATG_ERRa_TRANS: Attagene TRANS-FACTORIAL HepG2 Assay for human Estrogen-Related Receptor alpha (ERRa) (AID 2282971; active = hit-call score of the fitted dose curve at least 0.9, where 1 is the maximum); details: HepG2 Attagene TRANS reporter, ERRa transactivation
Steroid hormone receptor ERR1 (Homo sapiens), sequence (P11474 whole entry, looked up, the tested form may be a part): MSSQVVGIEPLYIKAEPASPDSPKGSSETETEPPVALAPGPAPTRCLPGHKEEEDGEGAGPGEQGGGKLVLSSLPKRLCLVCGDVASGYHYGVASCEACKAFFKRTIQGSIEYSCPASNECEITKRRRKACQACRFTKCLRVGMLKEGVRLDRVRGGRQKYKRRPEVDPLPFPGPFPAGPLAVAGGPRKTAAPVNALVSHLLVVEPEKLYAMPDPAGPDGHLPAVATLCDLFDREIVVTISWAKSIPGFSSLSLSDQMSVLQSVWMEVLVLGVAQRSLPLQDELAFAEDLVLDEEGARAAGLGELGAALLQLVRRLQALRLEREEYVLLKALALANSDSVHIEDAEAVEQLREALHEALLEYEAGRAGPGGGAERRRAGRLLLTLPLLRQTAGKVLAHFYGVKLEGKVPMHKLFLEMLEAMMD
In short: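 HepG2 cells transiently transfected with GAL4-UAS reporter units and chimeric NR-Gal4 constructs; after 24 hour compound incubation, reporter mRNA quantified by RT-PCR, fluorescent labelling and capillary electrophoresis, gain of signal versus DMSO.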

[19] = target: Estrogen-related receptor gamma (Homo sapiens) (UniProt P62508); assay: ATG_ERRg_TRANS: Attagene TRANS-FACTORIAL HepG2 Assay for human Estrogen-Related Receptor gamma (ERRg) (AID 2282977; active = hit-call score of the fitted dose curve at least 0.9, where 1 is the maximum;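 note: hits increase reporter signal over DMSO so potencies reflect activators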); details: HepG2 Attagene TRANS reporter, ERRg transactivation
Estrogen-related receptor gamma (Homo sapiens), sequence (P62508 whole entry, looked up, the tested form may be a part): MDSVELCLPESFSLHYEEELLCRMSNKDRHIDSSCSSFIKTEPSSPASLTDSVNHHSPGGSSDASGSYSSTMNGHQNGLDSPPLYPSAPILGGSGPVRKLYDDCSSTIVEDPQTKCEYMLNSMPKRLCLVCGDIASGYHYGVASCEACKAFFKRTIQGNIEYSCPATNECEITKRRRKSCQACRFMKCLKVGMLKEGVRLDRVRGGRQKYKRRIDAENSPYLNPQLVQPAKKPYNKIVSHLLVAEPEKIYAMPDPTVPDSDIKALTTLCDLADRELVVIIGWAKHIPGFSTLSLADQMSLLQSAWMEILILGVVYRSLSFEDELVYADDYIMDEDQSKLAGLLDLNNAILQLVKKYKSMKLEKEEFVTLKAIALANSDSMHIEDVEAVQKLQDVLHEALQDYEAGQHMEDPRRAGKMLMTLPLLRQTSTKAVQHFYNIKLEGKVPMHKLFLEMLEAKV
In short: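 Induction of reporter transcripts through a chimeric NR-Gal4 protein is quantified in transfected human HepG2 liver cells after 24 h chemical exposure, using RT-PCR with capillary electrophoresis detection and DMSO as baseline.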

Measured: AC50

CO[Si](CCC1CCC2OC2C1)(OC)OC (stereo not given)
not listed: [17] | [18] | [19]
inactive: all other assays above

CCCCCCCC(C)=O
not listed: [15] | [17] | [18] | [19]
inactive: all other assays above

O=S(=O)(O)c1ccc2cc(O)c(S(=O)(=O)O)cc2c1
active: [1] 151 µM | [10] 66.9 µM | [14] 172 µM
not listed: [15] | [16] | [17] | [18] | [19]
inactive: all other assays above

O=c1[nH]c(=O)c2[nH]c(=O)[nH]c2[nH]1
not listed: [13] | [15] | [16] | [18] | [19]
inactive: all other assays above

[Cl][Nd]([Cl])[Cl]
not listed: [15] | [16] | [17] | [19]
inactive: all other assays above

O=CC1CC1
not listed: [17] | [18] | [19]
inactive: all other assays above

c1ccc(CCCc2ccncc2)cc1
active: [2] 27 µM
not listed: [13] | [15] | [16] | [18] | [19]
inactive: all other assays above

c1ccc(-c2ccccn2)nc1
not listed: [15] | [16] | [18]
inactive: all other assays above

CC(=O)[C@H]1[C@H](C#N)C[C@H]2[C@@H]3CC=C4C[C@@H](O)CC[C@]4(C)[C@H]3CC[C@@]21C
not listed: [16] | [17] | [18] | [19]
inactive: all other assays above
